In PubChem BioAssay (NCI) one finds growth data, which are given here for five compounds.

Compounds without any hit were thinned out: in the full panel of roughly 83,000, 20% have a hit.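 96-well plates, one dose, 48 hours. Percent growth reported; active if below 10.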 A number with no mark means an inactive call. Active and inactive are the calls of the source.

Holding throughout (test): NCI-60 one-dose screen, 48 h (100 = growth as untreated, 0 = no growth, -100 = all killed)
What all share (conditions): 10 µM

Assay [1] relates to 786-0 renal.
Assay [2] deals with MALME-3M melanoma.
The test system of assay [3] is UACC-257 melanoma.
In assay [4] the test system is SK-MEL-2 melanoma.
The subject of assay [5] is EKVX NSCLC.
Assay [6] deals with SN12C renal.
Assay [7] relates to TK-10 renal.
In assay [8] the test system is ACHN renal.
Assay [9] concerns CAKI-1 renal.
For assay [10], the system named is A498 renal.
Assay [11] concerns RPMI-8226 leukemia.
Assay [12] has as its system OVCAR-8 ovarian.
Assay [13] has as its system OVCAR-4 ovarian.
Assay [14] deals with SK-OV-3 ovarian.
The subject of assay [15] is IGROV1 ovarian.
The test system of assay [16] is OVCAR-3 ovarian.
Assay [17] concerns BT-549 breast.
The subject of assay [18] is MDA-MB-435 melanoma.
For assay [19], the system named is HCT-116 colon.
For assay [20], the system named is HCC-2998 colon.

Consider `CC12CCC3(CCC(=O)NCCCNc4ccnc5cc(Cl)ccc45)[C@@](C)(OO[C@]3(C)O1)O2`, for which the growth in assay [1] was -22.7% (active); in [2], 17.5%; in [3], 51.1%; in [4] it was 23.3%; in [5], 4.65% (active); in assay [6] it was -15.1% (active). The growth in assay [7] was -17.8% (active); in [8], -10.1% (active); in [9], -25% (active); in [10], 85.3%; in assay [11] it was 22.2%; in [12] it was -1.11% (active). Besides, the growth was 33.1% in assay [13]; 13.1% in assay [14]; -23.3% (active) in assay [15]; 30.8% in [16]; -7.38% (active) in [17]; 18.3% in assay [18]. Also, the growth in [19] was 9.58% (active); in [20] it was 22.8%.
In the case of `COC(=O)c1ccc(-n2cc(CCCN(CCNc3ccnc4cc(Cl)ccc34)C(=O)CCC(=O)O[C@@H]3O[C@@H]4OC5(C)CC[C@H]6[C@H](C)CC[C@@H]([C@H]3C)[C@@]46OO5)nn2)cc1`, the growth is 52.4% in assay [1]; -61.5% (active) in assay [2]; 35% in assay [3]; 29.4% in [4]; 49.4% in assay [5]; 44% in assay [6]. For the same compound, the growth was 60.5% in [7]; 36.3% in [8]; 44.5% in [9]; 100% in assay [10]; 19.7% in assay [11]; 20.9% in assay [12]. The growth in assay [13] is 46.2%; in [14], 85.6%; in [15], 40.4%; in [16], 43.4%; in [17] it was 43.2%; in assay [18], 22.2%. Further, the growth in assay [19] was 26%; in assay [20] it was 49.5%.
As for `O=C(NC([Se])=NC1CCCCC1)c1ccccc1`, the growth was 39.4% in assay [1]; 94.4% in assay [2]; 30.8% in assay [3]; -2.88% (active) in assay [4]; 19% in assay [5]; 39.6% in assay [6]. The growth in assay [7] was 28.8%; in assay [8], 34.5%; in assay [9] it was 32.4%; in assay [10], 73.3%; in assay [11] it was 56.2%; in assay [12] it was 40.9%. For the same compound, the growth in assay [13] was 75.7%; in assay [14], 5.33% (active); in assay [15] it was 13.6%; in assay [16], 48.4%; in [17] it was 75.8%; in assay [18], 42.4%. Also, the growth in assay [19] was 30.4%; in [20], 62.8%.
Regarding `O=C(NCCCCC(c1ccc(F)cc1)c1ccc(F)cc1)Nc1ccc([N+](=O)[O-])c(C(F)(F)F)c1`, the growth in assay [1] was -15% (active); in assay [2] it was -25.8% (active); in [3], -15.7% (active); in assay [4] it was -71% (active); in assay [5] it was 4.51% (active); in assay [6], 7.2% (active). The growth in assay [7] is 10%; in assay [8], -2.96% (active); in assay [9] it was -3.31% (active); in assay [10] it was -9.75% (active); in assay [11], -39.3% (active); in assay [12], 5.42% (active). The growth in [13] was 11.5%; in assay [14] it was -33% (active); in assay [15], 15.4%; in [16], 1.5% (active); in [17], -28% (active); in assay [18], -21.3% (active). Further, the growth in assay [19] was -58.2% (active); in [20], 7.86% (active).
As to `C#CC[Se]C(=O)c1ccc2n[se]nc2c1`, the growth in assay [1] was 63.4%; in [2], 41.5%; in [3] it was 59.3%; in assay [4], 104%; in [5] it was 13.8%; in assay [6] it was 56.3%. In addition, the growth in assay [7] is 65.1%; in assay [8], 35.6%; in assay [9] it was 71.3%; in assay [10], 95.3%; in assay [11] it was 21.3%; in assay [12], 74.9%. The growth was 74.5% in assay [13]; 95.4% in assay [14]; 77.7% in assay [15]; 46.2% in assay [16]; 52.1% in assay [17]; 85.9% in [18]. Also, the values for the growth in assay [19] and in assay [20] were -27.1% (active) and 95.8%, respectively.
